Outcome and AC50 data for six compounds are collected here from PubChem BioAssay (EPA / NIEHS).

Read-out in assay [1]: solute carrier (SLCO1B1), SLCO1B1 (gene 10599)
The assay can be described thus: LTEA_HepaRG_SLCO1B1: Life Technologies and Expression Analysis (LTEA) Assay for solute carrier (SLCO1B1) using HepaRG (AID 2283530; active = hit-call score of the fitted dose curve at least 0.9, where 1 is the maximum; inactive = score below 0.9). The following applies: mRNA level, 48 h; actives raise or lower the signal. In outline:
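Differentiated human HepaRG cells were exposed for 48 h in serum-free induction medium to eight half-log concentrations, top 100 uM, in 0.5% DMSO. SLCO1B1 mRNA was measured by qRT-PCR, normalized to ACTB, GAPDH and POLR2A, and fitted bidirectionally against DMSO.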

Read-out in assay [2]: sulfotransferase 2A1 (SULT2A1), SULT2A1 (gene 6822)
The experiment in a line: LTEA_HepaRG_SULT2A1: Life Technologies and Expression Analysis (LTEA) Assay for sulfotransferase 2A1 (SULT2A1) using HepaRG (AID 2283531; active = hit-call score of the fitted dose curve at least 0.9, where 1 is the maximum; inactive = score below 0.9). The conditions noted are these: mRNA level, 48 h; actives raise or lower the signal. The method in brief:
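HepaRG human liver cells, 48 h exposure in serum-free induction medium to 8 half-log concentrations topping at 100 µM (0.5% DMSO), duplicate wells. SULT2A1 mRNA measured by TaqMan qRT-PCR, normalized to ACTB/GAPDH/POLR2A; bidirectional fit against DMSO.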

Read-out in assay [3]: Transforming Growth Factor (TGFA), TGFA (gene 7039)
The experiment in a line: LTEA_HepaRG_TGFA: Life Technologies and Expression Analysis (LTEA) Assay for Transforming Growth Factor (TGFA) using HepaRG (AID 2283532; active = hit-call score of the fitted dose curve at least 0.9, where 1 is the maximum; inactive = score below 0.9). The following applies: mRNA level, 48 h; actives raise or lower the signal. In outline:
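Differentiated human HepaRG cells, plated 48 h then switched to serum-free induction medium, were exposed in duplicate for 48 h to 8-point half-log series from 100 uM in 0.5% DMSO. TGFA mRNA measured by qRT-PCR, normalized to ACTB/GAPDH/POLR2A, bidirectional fit versus DMSO.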

Read-out in assay [4]: Transforming Growth Factor (TGFB1), TGFB1 (gene 7040)
The assay can be described thus: LTEA_HepaRG_TGFB1: Life Technologies and Expression Analysis (LTEA) Assay for Transforming Growth Factor (TGFB1) Transporter using HepaRG (AID 2283533; active = hit-call score of the fitted dose curve at least 0.9, where 1 is the maximum; inactive = score below 0.9). The following applies: mRNA level, 48 h; actives raise or lower the signal. The method in brief:
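Differentiated HepaRG cells exposed 48 hr in serum-free induction medium to eight half-log concentrations up to 100 uM (0.5% DMSO), duplicate; TGFB1 mRNA by TaqMan qRT-PCR normalised to ACTB, GAPDH, POLR2A; bidirectional fit against DMSO.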

Read-out in assay [5]: Tumor necrosis factor receptor 1 (TNFRSF1A), TNFRSF1A (gene 7132)
The experiment in a line: LTEA_HepaRG_TNFRSF1A: Life Technologies and Expression Analysis (LTEA) Assay for Tumor necrosis factor receptor 1 (TNFRSF1A) using HepaRG (AID 2283535; active = hit-call score of the fitted dose curve at least 0.9, where 1 is the maximum; inactive = score below 0.9). The conditions noted are these: mRNA level, 48 h; actives raise or lower the signal. The method in brief:
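Differentiated HepaRG cells in serum-free induction medium, exposed 48 h in duplicate to 8 half-log concentrations up to 100 uM in 0.5% DMSO. TNFRSF1A mRNA by Fluidigm TaqMan qRT-PCR, normalized to ACTB, GAPDH, POLR2A; bidirectional fit.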

Read-out in assay [6]: Thyroid Hormone Responsive (THRSP), THRSP (gene 7069)
The assay can be described thus: LTEA_HepaRG_THRSP: Life Technologies and Expression Analysis (LTEA) Assay for Thyroid Hormone Responsive (THRSP) using HepaRG (AID 2283536; active = hit-call score of the fitted dose curve at least 0.9, where 1 is the maximum; inactive = score below 0.9). The following applies: mRNA level, 48 h; actives raise or lower the signal. The method in brief: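 Differentiated human HepaRG cells were exposed in duplicate for 48 h in serum-free induction medium to eight concentrations (top 100 uM, half-log steps, 0.5% DMSO). Expression was quantified by TaqMan qRT-PCR, normalized to ACTB, GAPDH and POLR2A, with bidirectional fitting against DMSO.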

Read-out in assay [7]: UDP glucuronosyltransferase (UGT1A1), UGT1A1 (gene 54658)
The experiment in a line: LTEA_HepaRG_UGT1A1: Life Technologies and Expression Analysis (LTEA) Assay for UDP glucuronosyltransferase (UGT1A1) using HepaRG (AID 2283538; active = hit-call score of the fitted dose curve at least 0.9, where 1 is the maximum; inactive = score below 0.9). The conditions noted are these: mRNA level, 48 h; actives raise or lower the signal. In outline: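 Human liver HepaRG cultures receive test chemical for 48 h, up to 100 uM in 0.5% DMSO, with phenobarbital induction controls. UGT1A1 mRNA is measured by qRT-PCR and normalized to ACTB, GAPDH and POLR2A.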

Read-out in assay [8]: UDP glucuronosyltransferase (UGT1A6), UGT1A6 (gene 54578)
The experiment in a line: LTEA_HepaRG_UGT1A6: Life Technologies and Expression Analysis (LTEA) Assay for UDP glucuronosyltransferase (UGT1A6) using HepaRG (AID 2283539; active = hit-call score of the fitted dose curve at least 0.9, where 1 is the maximum; inactive = score below 0.9). The following applies: mRNA level, 48 h; actives raise or lower the signal. The method in brief: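 Differentiated HepaRG cells, ~100,000/well, were exposed for 48 h in serum-free induction medium with 0.5% DMSO to 8-point half-log series topping at 100 uM, in duplicate. mRNA measured by Fluidigm TaqMan qRT-PCR, normalized to ACTB, GAPDH and POLR2A.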

Read-out in assay [9]: X-box binding protein 1 (XBP1), XBP1 (gene 7494)
The experiment in a line: LTEA_HepaRG_XBP1: Life Technologies and Expression Analysis (LTEA) Assay for X-box binding protein 1 (XBP1) using HepaRG (AID 2283540; active = hit-call score of the fitted dose curve at least 0.9, where 1 is the maximum; inactive = score below 0.9). The following applies: mRNA level, 48 h; actives raise or lower the signal. The method in brief:
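Differentiated human HepaRG cells in serum-free induction medium exposed 48 h in duplicate to eight half-log concentrations up to 100 uM in 0.5% DMSO. XBP1 mRNA measured by Fluidigm TaqMan qRT-PCR, normalized to ACTB, GAPDH, POLR2A; bidirectional fitting against DMSO.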

Assay [10] can be described thus: LTEA_HepaRG_LDH_cytotoxicity: Cytotoxicity Assessment in the Life Technologies and Expression Analysis (LTEA) Assay (AID 2283563). In outline:
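Differentiated HepaRG cells in serum-free induction medium, exposed 48 h in duplicate to 8 half-log concentrations up to 100 uM in 0.5% DMSO. Cytotoxicity from LDH measured in spent medium, fit relative to DMSO.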

A short description of assay [11]: ATG_XTT_Cytotoxicity: Cytotoxicity Assessment in the Attagene TRANS-FACTORIAL HepG2 Assay (AID 2283584). The method in brief: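 HepG2 cells transiently transfected with GAL4-UAS multiple reporter units, dosed 24 h; cytotoxicity read by XTT as loss of signal versus DMSO baseline.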
The nature of assay [12]: TOX21_p53_BLA_p3_viability: Viability Assessment in the Tox21 HCT-116 p53 Agonism Beta-lactamase Assay, Phase 3 (AID 2283593).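 Also: cells exposed to compound for 16 h before reading.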 In outline: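 HCT-116 cells (4000/well) rested 5 h at 37C, then got DMSO compounds by pin tool (217-fold dilution) for 16 h at 37C, 5% CO2. After the bla read, CellTiter-Glo was added and luminescence read at 30 min, room temperature.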
Assay [13] in a line: TOX21_p53_BLA_p4_viability: Viability Assessment in the Tox21 HCT-116 p53 Agonism Beta-lactamase Assay, Phase 4 (AID 2283597).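 Also: hits lower the luminescence signal meaning cytotoxicity.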 In outline:
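HCT-116 p53-bla cells, 4000/well, dosed after 5 h attachment and incubated 16 h at 37 °C, 5% CO2. Viability from CellTiter-Glo ATP luminescence after 30 min at room temperature, taken after the beta-lactamase read; loss of signal indicates cytotoxicity.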

Assay [14] deals with Cellular tumor antigen p53 (Homo sapiens) (UniProt P04637). The experiment in a line: TOX21_p53_BLA_p5_ratio: Tox21 HCT-116 p53 Agonism Beta-lactamase Assay, Ratio, Phase 5 (AID 2283599). The method in brief: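 HCT-116 cells carrying a p53-inducible beta-lactamase reporter were seeded at 4000 cells/well and dosed after 5 h with compound in DMSO (217-fold dilution). After 16 h at 37C, CCF4-AM substrate was added for 2 h, and the 460/530 nm emission ratio was scored as gain-of-signal versus DMSO.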

A short description of assay [15]: Tanguay_ZF_120hpf_MORT_legacy: (Legacy) Oregon State University Tanguay Lab 120 Hour Post-fertilization zebrafish Assay for Mortality (AID 2283633).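 As to AC50: fitted as increase in binary mortality versus DMSO negative control.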 In outline: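 Dechorionated Tropical 5D wild-type zebrafish embryos, one per well from 6 hpf, static exposure in 0.64% DMSO at 28C until 120 hpf. Mortality scored as binary by brightfield microscopy at 24 and 120 hpf.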

For assay [16], the target named is Cellular tumor antigen p53 (Homo sapiens) (UniProt P04637). The assay can be described thus: TOX21_p53_BLA_p2_ratio: Tox21 HCT-116 p53 Agonism Beta-lactamase Assay, Ratio, Phase 2 (AID 2283592). The method in brief: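 HCT-116 cells with p53-responsive beta-lactamase reporter, 4000 cells/well, preincubated 5 h, then compound in DMSO (217-fold dilution) for 16 h at 37C. CCF4-AM substrate 2 h at room temperature; 460/530 nm emission ratio fitted upward versus DMSO.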

For assay [17] the target is unchanged. The assay can be described thus: TOX21_p53_BLA_p3_ratio: Tox21 HCT-116 p53 Agonism Beta-lactamase Assay, Ratio, Phase 3 (AID 2283596). The method in brief: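 HCT116 p53-bla cells (4000/well) given compound in DMSO (217-fold dilution) after 5 h, incubated 16 h at 37C. CCF4-AM substrate 2 h at room temperature; 460/530 nm emission ratio, gain fitted against DMSO.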

Assay [18] has the same target. The experiment in a line: TOX21_p53_BLA_p4_ratio: Tox21 HCT-116 p53 Agonism Beta-lactamase Assay, Ratio, Phase 4 (AID 2283601). In outline:
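HCT116 cells carrying an inducible beta-lactamase reporter were plated at 4000 cells/well, rested 5 h, then exposed to compounds in DMSO (217-fold dilution) for 16 h at 37C. CCF4-AM substrate was loaded 2 h at room temperature; 460/530 nm emission ratio scored gain-of-signal versus DMSO.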

A short description of assay [19]: TOX21_p53_BLA_p5_viability: Viability Assessment in the Tox21 HCT-116 p53 Agonism Beta-lactamase Assay, Phase 5 (AID 2283600). In outline: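 HCT-116 p53 beta-lactamase reporter cells, 4000/well, were exposed to compound (pin transfer, 217-fold dilution) for 16 hours at 37C. Cellular ATP was read by CellTiter-Glo luminescence after 30 min at room temperature.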

Assay [20] is described as follows: TOX21_p53_BLA_p2_viability: Viability Assessment in the Tox21 HCT-116 p53 Agonism Beta-lactamase Assay, Phase 2 (AID 2283591).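 Also: compound exposure lasted 16 h at 37 °C; actives lower the ATP signal meaning cytotoxicity.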 In outline: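 HCT-116 p53-bla cells (4000/well) rested 5 h at 37C, then received compounds in DMSO (217-fold dilution) for 16 h at 37C, 5% CO2. After the CCF4 read, CellTiter-Glo was added; ATP luminescence was read after 30 min at room temperature.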

Results filed as inconclusive are left out. Active and inactive are the calls of the source. The calls were made as follows, unless noted: active = hit-call score of the fitted dose curve at least 0.9, where 1 is the maximum; inconclusive = response in the unintended direction; inactive = score below 0.9.

Chain of Cellular tumor antigen p53 (Homo sapiens) (P04637 whole entry, looked up): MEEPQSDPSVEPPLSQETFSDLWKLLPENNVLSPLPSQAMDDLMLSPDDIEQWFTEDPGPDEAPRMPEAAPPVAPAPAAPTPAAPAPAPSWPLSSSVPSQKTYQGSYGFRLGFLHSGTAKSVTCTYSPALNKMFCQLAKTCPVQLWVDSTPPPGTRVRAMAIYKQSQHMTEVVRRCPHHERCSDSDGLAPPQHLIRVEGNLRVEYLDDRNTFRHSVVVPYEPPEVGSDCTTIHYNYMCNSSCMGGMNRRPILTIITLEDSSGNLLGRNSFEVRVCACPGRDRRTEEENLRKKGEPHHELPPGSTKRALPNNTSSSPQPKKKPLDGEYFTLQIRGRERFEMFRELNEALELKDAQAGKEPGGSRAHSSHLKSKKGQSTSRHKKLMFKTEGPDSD

Take `O=C(O)C(F)(F)C(F)(F)C(F)(F)C(F)(F)C(F)(F)C(F)(F)F`: the compound was called inactive in assay [1], in assay [2], in [3], in [4], in assay [5] and in [6]. In addition, the call in assay [7], in assay [8], in assay [9], in assay [10], in assay [11] and in [12] was inactive. Further, the call in assay [13], in assay [14] and in [15] was inactive.
Turning to `O=c1[nH]c(=O)[nH]c(=O)[nH]1`, the compound was called inactive in [1], in assay [2], in assay [3], in assay [4], in assay [5] and in assay [6]. For the same compound, the compound was called inactive in assay [7], in assay [8], in assay [9], in [10], in assay [11] and in assay [16]. The outcome in assay [12], in [17], in [13], in [14], in [18] and in [15] was inactive.
Regarding `C[C@]12CCC(=O)C[C@@H]1CC[C@@H]1[C@@H]2CC[C@]2(C)[C@@H](O)CC[C@@H]12`, the outcome in assay [1], in assay [2], in [3], in [4], in assay [5] and in assay [6] was inactive. Also, the compound was classed as inactive in assay [7], in [8], in assay [9], in assay [10], in [11] and in [16]. Besides, the call in assay [12], in assay [17], in assay [13], in [14], in assay [19] and in assay [18] was inactive. Moreover, the compound was called inactive in [15].
As for `CC1(C)CCC(Cc2ccc(Cl)cc2)C1(O)Cn1cncn1` (centres undefined), the result in assay [11] was inactive.
For `Cc1ccccc1N`, the compound was classed as inactive in [1], in assay [2], in assay [3], in assay [4], in assay [5] and in [6]. In addition, the outcome in assay [7], in assay [8], in [9], in assay [10], in [11] and in [20] was inactive. Further, the outcome in assay [16], in [12], in assay [17], in [13], in assay [14] and in [19] was inactive. The outcome in [18] and in assay [15] was inactive.
In general, AC50 refers to the concentration at which the activity in the assay is half-maximal. In the case of `Oc1cccc2cccnc12`, the call in assay [1], in [2], in assay [3], in [4], in assay [5] and in assay [6] was inactive. The outcome in assay [7], in assay [8], in assay [9], in assay [10], in assay [11] and in [20] was inactive. Also, the compound was classed as inactive in assay [12], in assay [13] and in assay [19]. Also, the AC50 in assay [15] was 27.2 µM (active).
